# Compound activity (PubChem)
# IL1B secr inh = blocks inflammasome-driven IL-1 beta release. THP-1 LPS/ATP IL-1B secretion, AlphaLISA, 16 h; active compounds read low. activity change, % at 57.5 µM. 4.7% of 360,000 active; in the data active = activity change below about -50%; inconclusive = mostly about -30% to -49%
#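 THP-1 cells pretreated 1 hr with compounds (up to 57.5 uM final), then stimulated with LPS (250 ng/mL final) plus ATP (1.25 mM final); secreted IL-1B measured by AlphaLISA after 16 hr, decreased signal indicating inhibition.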
# 12-LOX inh = blocks human arachidonate 12S-lipoxygenase. P18054. purified 12hLO, xylenol orange hydroperoxide absorbance. Potency, µM (doses to about 108 µM), without a hit: at the highest dose activity change, negative = inhibition, hits mostly inhibitors. 1.1% of 580,000 active. AID 1671190; also: potency is read from the fitted curve at half-maximal effect
# Target sequence (P18054 whole entry, looked up): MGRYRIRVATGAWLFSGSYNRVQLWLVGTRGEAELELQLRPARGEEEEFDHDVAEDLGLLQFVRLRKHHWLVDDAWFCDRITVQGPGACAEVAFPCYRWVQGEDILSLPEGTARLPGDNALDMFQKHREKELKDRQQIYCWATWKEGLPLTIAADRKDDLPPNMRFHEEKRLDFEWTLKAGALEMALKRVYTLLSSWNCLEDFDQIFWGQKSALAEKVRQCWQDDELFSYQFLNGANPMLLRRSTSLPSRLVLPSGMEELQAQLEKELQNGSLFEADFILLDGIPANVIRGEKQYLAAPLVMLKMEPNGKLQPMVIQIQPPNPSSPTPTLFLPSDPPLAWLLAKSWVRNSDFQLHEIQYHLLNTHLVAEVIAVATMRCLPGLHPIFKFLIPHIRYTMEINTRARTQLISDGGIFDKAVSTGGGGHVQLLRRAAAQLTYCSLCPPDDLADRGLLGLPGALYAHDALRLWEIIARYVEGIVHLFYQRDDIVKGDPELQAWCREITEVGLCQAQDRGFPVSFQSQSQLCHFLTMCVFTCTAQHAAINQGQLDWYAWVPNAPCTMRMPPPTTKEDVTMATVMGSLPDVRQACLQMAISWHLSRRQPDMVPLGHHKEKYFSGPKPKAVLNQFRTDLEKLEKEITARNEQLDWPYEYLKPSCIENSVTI
#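 Purified human 12hLO at 150 nM in 25 mM Hepes, 0.01% Triton X-100, pH 7.0, preincubated 15 min at room temperature with compound. Reaction started with 40 uM arachidonic acid, 30 min at room temperature. Hydroperoxide measured by Fe-xylenol orange, 573/405 nm absorbance ratio.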
# HT1080 IDH1KD tx = HT-1080 IDH1 knockdown cell toxicity (counter line); HT-1080 IDH1 knockdown viability, ATP luminescence, 48 h; Potency, µM (top dose mostly 46.1 µM), for inactives: at the top dose activity, negative = toxicity, most hits filed as cytotoxic; 2% of 360,000 active; AID 686971;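 also: potency is read from the fitted curve at half-maximal effect; 0% = DMSO wells and -100% = cell-free medium wells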
#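 Viability of IDH1-knockdown HT-1080 fibrosarcoma cells was assessed by CellTiter-Glo after 48 h at 37 °C with titrated compound; concentration-effect curves were classified by fit quality and response size.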
# TDP1 cell CPT = growth inhibition of DT40 Tdp1-/-;hTDP1 cells with camptothecin (screen for TDP1 inhibitors). Potency, µM (top dose mostly 46.2 µM), inactives show at the top dose activity change, negative = growth inhibition, most hits filed as inhibitors. 12% of 420,000 active. AID 686979. chicken DT40 Tdp1-/-;hTDP1 cells + 20 nM CPT, ATP luminescence, 48 h; also: potency is read from the fitted curve at half-maximal effect; nearly all actives have a fitted effect of over 55% in size
#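 Chicken DT40 Tdp1-/- cells complemented with human TDP1, 400 cells/well, exposed to compounds plus 20 nM camptothecin for at least 48 h at 37 C; viability read as ATP content by CellTiter-Glo luminescence.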
# TDP1 cell noCPT = qHTS for Inhibitors of human tyrosyl-DNA phosphodiesterase 1 (TDP1): qHTS in cells in absence of CPT. DT40 Tdp1-/- hTDP1 cells, no CPT, ATP luminescence, 48 h. Potency, µM (titrated, usually from 46.2 µM), for inactives: top-dose activity change, negative = growth inhibition, most hits filed as inhibitors. 15% of 420,000 active. AID 686978, 2013; also: potency is read from the fitted curve at half-maximal effect; nearly all actives have a fitted effect of over 55% in size
#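 Chicken DT40 Tdp1-/- cells stably complemented with human TDP1 were seeded at 400 cells/well with DMSO in place of 20 nM camptothecin. After compound pinning, cells grew at least 48 hr at 37 °C; viability read by CellTiter-Glo luminescence.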
# HT1080-NT tox = kills 2HG-producing HT-1080-NT fibrosarcoma cells | 1.6% of 360,000 active | Potency, µM (top dose mostly 46.1 µM), for the others: at the top dose activity, negative = less viability, actives largely listed as cytotoxic | HT-1080-NT fibrosarcoma viability, CellTiter-Glo ATP luminescence, 48 h | AID 686970;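 also: NT is the 2HG producing partner of a matched IDH1 knockdown line; potency is read from the fitted curve at half-maximal effect; 0% = DMSO-treated cells and -100% = media-only wells without cells; nearly all actives have a fitted effect of over 55% in size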
#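 HT-1080-NT; 750 cells/well; 5% FBS RPMI; 48 h compound, 37 degrees C; CellTiter-Glo luminescence; curve fitting and curve-class assignment.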
# Starred values were filed as active, the others as inactive; ? = inconclusive; nt = no result shown; [ ] = another dose, or the depositor's remark. This is one part of a sample in which hits are shown more often than they occur. Unless noted, calls follow the shape of the dose curve; as a rule, active = well fitted curve in the direction sought with a large enough effect; inconclusive = small, poorly fitted or top-dose-only effect, or another doubt; inactive = no such curve, though single readings can be large; an effect the other way counts as inactive or inconclusive. Unless noted, % is scaled to controls: 0 for no effect and ±100 for the full control effect.
SMILES,IL1B secr inh,12-LOX inh,HT1080 IDH1KD tx,TDP1 cell CPT,TDP1 cell noCPT,HT1080-NT tox
COCCn1c(-n2nc(C)c(C)c2C)nc2c1c(=O)n(C)c(=O)n2C,nt,15.2%,nt,nt,nt,nt
Oc1ccccc1CN1CCC(O)(c2csc(CN3CC[C@@H](O)C3)n2)CC1,nt,33.4%[176 µM],nt,nt,nt,nt
COc1cc(OC)c(-c2c(-c3ccccc3)ncn2CCF)cc1OC,nt,-1.3%,nt,nt,nt,nt
CN(C)c1ccc(-c2nc(C3CC(=O)N(c4ccc(Cl)cc4)C3)no2)cc1 (configuration not stated),nt,-5.8%,nt,nt,nt,nt
CC(=O)N1c2ccc(S(=O)(=O)N3CCCCCC3)cc2CC1C(=O)NC(C)C (configuration not stated),nt,-18.5%,nt,-17.3%,-5.0%,nt
CN(C)c1cccc(C(=O)NCC2CCN(c3cc(-c4ccc(Cl)cc4)[nH]n3)CC2)c1,nt,18.3%,nt,nt,nt,nt
CCN(c1ccccc1)S(=O)(=O)c1ccc(C(=O)Nc2nnc(C3CC3)o2)cc1,80.3,-3.7%,?,20.6µM*,18.4µM*,?
CCCNC(=O)C[C@@H]1C[C@H]2c3cc(NC(=O)c4ccc5c(c4)OCO5)ccc3O[C@H]2[C@@H](CO)O1,22.5,0.0%,7.0%,23.1µM*,14.6µM*,8.0%
CC(=O)CCSc1nnc(-c2cccc(S(=O)(=O)N3CCOCC3)c2)o1,-4.2,-8.1%,4.6%,-24.3%,-17.4%,-2.3%
O=C(c1csc2ccccc12)N1CCN(c2ccccn2)CC1,-29.1,?,-1.3%,-1.2%,?,-3.3%
CCNC(=O)c1ccccc1-c1nc(-c2ccccc2Cl)no1,14.6,0.0%,0.4%,?,18.4µM*,-7.9%
CCCCn1c(=N)n(CCOc2ccc(C)cc2)c2ccccc21,nt,-18.9%,?,4.61µM*,5.8µM*,?
CCn1c(C)c(C)c2cc(C(=O)NCC(C)c3ccccc3)ccc21 (configuration not stated),nt,-5.2%,nt,16.4µM*,29.1µM*,nt
COC(=O)C[C@@H]1CC[C@H](NC(=O)c2ccc3c(c2)OCO3)[C@@H](CO)O1,24.5,?,14.5%,-6.6%,7.3%,24.6%
OC1c2cc(Br)ccc2N=C2CCCCCN21 (configuration not stated),28.1,2.5%,0.9%,?,16.4µM*,-0.4%
CC1CCN(C(=S)NC(=O)c2ccccc2)CC1,6.3,0.0%,-2.2%[9.24 µM],?,?,0.6%
O=C(C1CCCCC1)N1C[C@@H](O)[C@H](n2cc(-c3ccc(F)cc3)nn2)C[C@@H]1c1ccc(Cl)cc1,-11.6,?,?,?,?,?
COC(=O)[C@H](Cc1ccccc1)N(C)S(=O)(=O)c1cccc(S(=O)(=O)N(C)[C@@H](Cc2ccccc2)C(=O)OC)c1,6.0,16.3%,-4.7%,14.6µM*,?,-20.1%
COc1ccc(-c2cc3c(=O)n(CC(=O)Nc4cccc(Cl)c4)nc(C)n3n2)cc1,4.3,-16.2%,-0.9%,14.6µM*,?,-3.8%
CCc1ccc(S(=O)(=O)NCc2csc(-c3ccccc3)n2)s1,13.9,-2.8%,0.1%,?,?,-9.5%
CCCn1c(=S)[nH]c2cc(C(=O)N3CCCC(C(=O)OCC)C3)ccc2c1=O (configuration not stated),-15.5,6.5%,?,14.6µM*,20.6µM*,?
CCOc1ccc(C(=O)Nc2cccc(NC(=O)c3ccc(C(C)(C)C)cc3)c2)cc1Br,nt,-21.3%,nt,?,5.8µM*,nt
O=C(OCc1cncs1)c1ccccc1,0.9,-9.2%,1.6%,2.9%,-13.6%,14.7%
Cc1ccc(S(=O)(=O)N2CCOCC2)cc1NC(=O)CSc1ccc(Cl)cc1,-8.6,-7.3%,3.6%,?,?,5.8%
CCOC(=O)N1CCN(C(=O)Cc2ccc(-n3c(=O)[nH]c4ccccc4c3=O)cc2)CC1,-1.4,0.0%,12.7%,-1.3%,-9.2%,20.2%
N#CC1=C(Nc2ccccc2Cl)SC(c2ccccc2O)NC1=O (configuration not stated),-1.2,?,0.6%,20.6µM*,?,5.2%
